TDP1 cell noCPT = qHTS for Inhibitors of human tyrosyl-DNA phosphodiesterase 1 (TDP1): qHTS in cells in absence of CPT; DT40 Tdp1-/- hTDP1 cells, no CPT, ATP luminescence, 48 h; Potency, µM (titrated, usually from 46.2 µM), for the others: at the highest dose activity change, negative = growth inhibition, hits mostly inhibitors; hit rate 15% among 420,000; AID 686978, 2013; also: potency is read from the fitted curve at half-maximal effect; nearly all actives have a fitted effect of over 55% in size
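DT40 Tdp1-/-;hTDP1 cells, no CPT (DMSO vehicle only), 400 cells/well; compounds pin-transferred; ≥48 hr, 37 °C; CellTiter-Glo 30 min RT dark, luminescence read.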
ALOX12 inh = Primary qHTS assay for inhibitors of human arachidonate 12S-lipoxygenase (ALOX12): Round 2. hit rate 1.1% among 580,000. purified 12hLO, xylenol orange hydroperoxide absorbance. Polyunsaturated fatty acid lipoxygenase ALOX12 (Homo sapiens), P18054. Potency, µM (top dose mostly 108 µM), for inactives: at the highest dose activity change, negative = inhibition, most hits filed as inhibitors; also: potency is read from the fitted curve at half-maximal effect
Target sequence (P18054 whole entry, looked up): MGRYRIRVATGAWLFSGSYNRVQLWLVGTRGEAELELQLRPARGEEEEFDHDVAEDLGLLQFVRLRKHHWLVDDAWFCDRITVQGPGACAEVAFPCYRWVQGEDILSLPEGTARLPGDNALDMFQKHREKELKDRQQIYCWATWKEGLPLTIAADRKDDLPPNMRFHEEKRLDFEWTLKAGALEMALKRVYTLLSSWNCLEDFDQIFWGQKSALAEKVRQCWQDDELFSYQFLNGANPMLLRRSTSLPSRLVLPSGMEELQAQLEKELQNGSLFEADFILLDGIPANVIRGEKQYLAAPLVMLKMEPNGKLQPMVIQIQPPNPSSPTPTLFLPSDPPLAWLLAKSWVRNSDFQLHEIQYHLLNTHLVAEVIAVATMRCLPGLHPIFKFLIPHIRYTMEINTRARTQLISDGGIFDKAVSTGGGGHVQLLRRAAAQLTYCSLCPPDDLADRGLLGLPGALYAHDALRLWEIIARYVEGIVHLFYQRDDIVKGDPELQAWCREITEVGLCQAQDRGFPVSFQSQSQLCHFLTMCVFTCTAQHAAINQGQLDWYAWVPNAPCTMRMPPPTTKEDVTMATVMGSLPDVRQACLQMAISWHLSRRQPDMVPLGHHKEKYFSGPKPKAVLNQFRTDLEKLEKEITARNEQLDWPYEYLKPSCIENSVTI
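Hydroperoxide product was detected by ferrous iron/xylenol orange as the 573 to 405 nm absorbance ratio. Arachidonic acid at 40 uM (final) was turned over for 30 min at room temperature by 150 nM human 12hLO, pH 7.0 Hepes buffer, after 15 min compound preincubation.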
IL-1B inflam inh = qHTS for Inhibitors of Inflammasome Signaling: IL-1-beta AlphaLISA Primary Screen | activity change, % at 57.5 µM | THP-1 LPS/ATP IL-1B secretion, AlphaLISA, 16 h; stronger effect = lower value | hit rate 4.7% among 360,000; in the data active = activity change below about -50%; inconclusive = mostly about -30% to -49%
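Secreted IL-1B measured by AlphaLISA bead assay after 16 h compound exposure of THP-1 cells; compounds (final up to 57.5 uM) added 1 h before LPS (250 ng/mL) and ATP (1.25 mM) stimulation; lower signal means less secretion.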
HT1080 IDH1KD tx = qHTS for induction of synthetic lethality in tumor cells producing 2HG: qHTS for the HT-1080-IDH1KD cell line | HT-1080 IDH1 knockdown viability, ATP luminescence, 48 h | Potency, µM (titrated, usually from 46.1 µM), for the others: at the top dose activity, negative = toxicity, usual class: cytotoxic | hit rate 2% among 360,000 | AID 686971, 2013;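 also: potency is read from the fitted curve at half-maximal effect; 0% = DMSO wells and -100% = cell-free medium wells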
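Luminescent ATP read-out (CellTiter-Glo, 10 min at room temperature) after 48 h compound exposure at 37 °C gave viability of IDH1-knockdown HT-1080 cells. Activity was normalised to DMSO and cell-free wells, then fitted as concentration-response curves.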
HT1080-NT tox = qHTS for induction of synthetic lethality in tumor cells producing 2HG: qHTS for the HT-1080-NT fibrosarcoma cell line; HT-1080-NT fibrosarcoma viability, CellTiter-Glo ATP luminescence, 48 h; Potency, µM (series often up to 46.1 µM), inactives show at the highest dose activity, negative = less viability, most hits filed as cytotoxic; hit rate 1.6% among 360,000;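 also: NT is the 2HG producing partner of a matched IDH1 knockdown line; potency is read from the fitted curve at half-maximal effect; 0% = DMSO-treated cells and -100% = media-only wells without cells; nearly all actives have a fitted effect of over 55% in size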
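Compounds were tested in concentration-response format on HT-1080-NT cells for 48 hours at 37 degrees C. Cell viability came from CellTiter-Glo luminescence; curves were classified by r2, response magnitude and activity.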
TDP1 cell CPT = qHTS for Inhibitors of human tyrosyl-DNA phosphodiesterase 1 (TDP1): qHTS in cells in presence of CPT | chicken DT40 Tdp1-/-;hTDP1 cells + 20 nM CPT, ATP luminescence, 48 h | Potency, µM (titrated, usually from 46.2 µM), without a hit: top-dose activity change, negative = growth inhibition, usual class: inhibitors | hit rate 12% among 420,000; also: potency is read from the fitted curve at half-maximal effect; nearly all actives have a fitted effect of over 55% in size
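Chicken DT40 Tdp1-/- cells complemented with human TDP1, 400 cells/well, exposed to compounds plus 20 nM camptothecin for at least 48 h at 37 C; viability read as ATP content by CellTiter-Glo luminescence.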
The depositor's hits bear a star; ? = inconclusive; . = no result shown; [ ] = dose if it differs, or a comment. Shown is part of a subset that was picked to be rich in hits. Unless noted, calls follow the shape of the dose curve; as a rule, active = well fitted curve in the direction sought with a large enough effect; inconclusive = small, poorly fitted or top-dose-only effect, or another doubt; inactive = no such curve, though single readings can be large; an effect the other way counts as inactive or inconclusive. Unless noted, % is scaled to controls: 0 for no effect and ±100 for the full control effect.

SMILES	TDP1 cell noCPT	ALOX12 inh	IL-1B inflam inh	HT1080 IDH1KD tx	HT1080-NT tox	TDP1 cell CPT
COc1ccc(OC)c(C2C(C(=O)Nc3ccccc3)=C(C)Nc3nc4ccccc4n32)c1 (stereo not drawn)	.	-11%	.	.	.	.
Cc1csc(NC(=O)[C@@H]2CCC[C@@H](NC(=O)c3ccccc3)CN(C)C(=O)C2)n1	.	57%[176 µM]	.	.	.	.
COc1cccc(/C=N/NC(=O)c2nc(-c3ccccc3)cc(-c3ccccc3)n2)c1O	9.2µM*	-17%	11	?	?	12µM*
CCN(CC)CCNCc1cccs1	.	-65%	.	.	.	.
CCOc1ccc(/C=C/C(=O)c2cccs2)cc1	?	.	.	.	.	27µM*
COc1ccc(Br)cc1/C=N/Nc1cccc(C(=O)O)c1	-14%	?	19	11%	-1%	-18%
N#CC1=CN(Cc2ccccc2)C=C(/C=N/Nc2ccccc2)C1	?	-5%	-80*	?	?	?
CCOc1ccc(CCN2C(=S)N([C@@H](Cc3ccc(O)cc3)CN3CCC[C@@H]3CN3C(=S)NC[C@@H]3CC(C)C)C[C@@H]2Cc2ccccc2)cc1	5.2µM*	?	-16	1%	-17%	4.6µM*
CCCc1cnc2c(c1SCC(=O)Nc1ccc(C)c(Cl)c1)c(=O)n(C)c(=O)n2C	?	-25%	.	.	.	18µM*
CCC(c1cnn(C)c1)n1ccnc1-c1ccc(SC)cc1 (stereo not drawn)	.	51%	.	.	.	.
Cc1ccccc1C1(O)c2ccccc2-c2ccccc21	15µM*	-23%	16	1%	-2%	23µM*
COc1ccccc1C1(CCN=Cc2ccc(N(C)C)cc2)CCOC(C)(C)C1 (stereo not drawn)	-11%	0%	-64*	-2%	-5%	-22%
O=C(NCc1ccco1)[C@H]1CN(Cc2ccccc2)C[C@H]1C(=O)O	.	6%	.	.	.	.
COC(=O)c1ccc(C(NC(=O)OCc2ccccc2)/C(F)=C/[C@@H](C)C(=O)NCc2ccc(OC)c(OC)c2)cc1 (stereo partly drawn)	?	-27%	-9	?	?	23µM*
C[C@@]1(O)CCN(C(=O)c2ccc(N3CCCC3=O)cc2)C[C@@H]1O	.	24%	.	.	.	.
O=C1CCC2c3ccc4ccccc4c3CCN12 (stereo not drawn)	?	-21%	23	-20%	1%	-6%
CN(CC(=O)N1CCc2nc3cc(-c4ccccc4)[nH]n3c(=O)c2C1)S(=O)(=O)c1cnc[nH]1	.	18%	.	.	.	.
CCOC(=O)c1ccc(N2C(=O)c3[nH]nc(-c4ccc(C)cc4)c3C2c2cccc(F)c2)cc1 (stereo not drawn)	?	0%	.	.	.	23µM*
CC1C(=O)N(Cc2cccc(F)c2)c2ccccc2N1C(=O)c1ccccc1 (stereo not drawn)	15µM*	2%	-14	-14%	-26%	?
COc1ccc(C2CC(c3cccc(F)c3)=NN2c2ccc(S(N)(=O)=O)cc2)cc1 (stereo not drawn)	?	32µM*	-19	-15%	-11%	?
COc1ccccc1C1(CC(=O)N2CCCCC2)CCOC(C(C)C)C1 (stereo not drawn)	23µM*	-8%	3	-2%	-3%	23µM*
CCN(C(=O)C1CCN(c2nc(-c3ccc(OC)cc3)no2)CC1)c1ccccc1	?	23%	21	-4%	9%	?
Cc1ccc(C(=O)NC2CCN(CC(=O)Nc3ccccc3Cl)CC2)cc1	-27%	-3%	-2	20%	19%	3%
O=C(Cn1ccc(C(F)(F)F)n1)N=Nc1c(O)[nH]c2ccccc12	-20%	-14%	-3	-8%	-21%	6%
O=Nc1c(O)n(Cc2ccc(Cl)c(Cl)c2)c2ccccc12	?	-48%	-59*	?	-25%	?
SMILES	TDP1 cell noCPT	ALOX12 inh	IL-1B inflam inh	HT1080 IDH1KD tx	HT1080-NT tox	TDP1 cell CPT
Cc1cc(NC(=O)CSCC(=O)Nc2ccccc2Oc2ccccc2)no1	?	1%	3	-29%	-14%	-24%
CCOC(=O)c1c(CN2CCN(Cc3ccccc3)CC2)n(C)c2cc(Br)c(OC)cc12	16µM*	-16%	-10	18%	0%	?
N=c1c(S(=O)(=O)c2ccccc2)cc2c(=O)n3ccccc3nc2n1Cc1ccco1	21µM*	-22%	-79*	-19%	-23%	?
O=C(Nc1ccc(Cl)c(S(=O)(=O)N2CCOCC2)c1)c1ccccc1-c1ccc(C(F)(F)F)cc1	16µM*	-7%	-14	-15%	-8%	?
CCOc1cc(C2C(C#N)=C(N)OC(C)=C2C(C)=O)cc(Br)c1O (stereo not drawn)	-15%	?	17	12%	10%	-9%
COc1ccc(/C(=C/Nc2cccc(Br)c2)C(C)=O)cc1OC	?	5%	-84*	1%	-1%	-3%
Cc1ccc(NC(=O)c2ncn(CC(=O)NCc3ccc4[nH]ccc4c3)n2)cc1C	-29%	?	-4	-1%	1%	?
Cc1ccc(NS(=O)(=O)c2ccc(C(=O)N3CCN(c4ncccn4)CC3)cc2)cc1	7.3µM*	-25%	-1	2%	0%	?
Cc1ccc(O)c(C(=O)c2cnc3c(c2)CN(CCC(C)C)C(=O)N3)c1	12µM*	?	-15	?	?	10µM*
CCOC(=O)c1sc(NC(=O)c2ccccc2OCC)nc1C	?	6%	18	23%	0%	21µM*

Screening results (PubChem)
